Screens as filed in PubChem BioAssay.
A selection: hits, their analogues and other compounds. The true share with any hit is near 1.2%.
BRCA1 expr up: activators of BRCA1 expression | MCF7-BRCA1-FFLuc reporter, luminescence, 48 h; response scale: scaled: vehicle 0%, 10 µM genistein 100% | Potency, µM (highest dose often 46.1 µM), most hits filed as activators | hit rate 1.1% among 380,000 | AID 624202; also: nearly all actives have a fitted effect of over 80% in size
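First, MCF7-BRCA1-FFLuc cells (2000/well) attach for 2 h; next, compounds are pin-added and incubated 48 h at 37 °C; finally, luciferase reagent is added and luminescence read after 15 min.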
ERG Ets-DNA blk: blocks human ERG Ets domain binding to DNA; AID 624246; hit rate 0.028% among 370,000; fluorescence polarization, His-ERG Ets domain / labelled DNA; Potency, µM (top dose mostly 76.9 µM), most hits filed as inhibitors; active = well fitted inhibition curve with a large enough effect in the polarisation, with a control signal flat; inconclusive = small, poorly fitted or top-dose-only effect, or effect the other way, or a change in a side signal; inactive = no such curve, though single readings can be large or run the other way; the % refers to the polarisation;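 also: polarization taken with two DNA probes labelled with fluorescein and Texas red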
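His-tagged ERG Ets domain (1 uM in the protein solution; 300mM KCl, 50mM Tris-HCl, 1mM EDTA, 1mM DTT, pH 7.5) received compound, then a probe mix of 5 nM fluorescein-DNA and 100nM Texas-615-DNA. Fluorescence polarization was read for both dyes.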
B2AR arrestin: agonists driving beta-arrestin recruitment to human beta2-adrenergic receptor | P07550 | beta-arrestin recruitment to beta2AR, cell-based reporter | Potency, µM (doses to about 46.1 µM), hits mostly activators | hit rate 0.02% among 330,000 | AID 492947; also: nearly all actives have a fitted effect of over 65% in size
Target sequence (P07550 whole entry, looked up): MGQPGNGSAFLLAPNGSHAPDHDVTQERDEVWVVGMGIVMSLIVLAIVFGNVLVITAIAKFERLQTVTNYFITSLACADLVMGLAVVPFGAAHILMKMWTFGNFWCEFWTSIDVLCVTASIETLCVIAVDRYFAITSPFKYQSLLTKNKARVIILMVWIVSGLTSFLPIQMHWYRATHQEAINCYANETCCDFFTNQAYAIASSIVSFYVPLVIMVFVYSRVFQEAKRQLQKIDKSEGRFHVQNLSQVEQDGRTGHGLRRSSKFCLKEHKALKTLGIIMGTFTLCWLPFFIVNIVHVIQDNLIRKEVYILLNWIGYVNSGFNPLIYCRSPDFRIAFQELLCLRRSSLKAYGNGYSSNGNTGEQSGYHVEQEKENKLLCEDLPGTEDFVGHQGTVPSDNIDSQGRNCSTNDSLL
Mito fusion yeast: blocks mitochondrial division or promotes mitochondrial fusion | S. cerevisiae fusion-defective mutant growth rescue, CellTiterGlo 48 h | Potency, µM (top dose mostly 46.1 µM), most hits filed as activators | hit rate 0.23% among 320,000 | AID 485298; also: nearly all actives have a fitted effect of over 45% in size
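Compounds are tested for their ability to restore growth of mitochondrial fusion-defective yeast strains at non-permissive 37C in YPEG medium over 48 hours. Viability is quantified by luciferase luminescence.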
Large screens that a line does not name were inactive; ! = repeats disagree. Unless noted, calls follow the shape of the dose curve; as a rule, active = well fitted curve in the direction sought with a large enough effect; inconclusive = small, poorly fitted or top-dose-only effect, or another doubt; inactive = no such curve, though single readings can be large; an effect the other way counts as inactive or inconclusive.

CCN(CC)CCN(C(=O)c1ccco1)c1nc2cc(C)cc(C)c2s1	none (no result: BRCA1 expr up, B2AR arrestin, Mito fusion yeast)
O=C(COc1ccc2ccccc2c1)Nc1nc2ccccc2[nH]1	none
O=c1c2ccccc2oc2ccc(Oc3ccccc3)cc12	BRCA1 expr up 3.5µM
N/C(=N\OC(=O)COc1ccc(Cl)cc1Cl)c1cccnc1	BRCA1 expr up 7.9µM
COc1ccccc1NC(=O)C1=C(C)Nc2nc(SCc3ccccc3)nn2C1c1ccccn1 (stereo not drawn)	none (no result: B2AR arrestin, Mito fusion yeast)
CCN(CC)CCOc1ccc2nc(N(C)C)sc2c1	none
Cc1c(C(=O)c2ccccc2)oc2ccc3ccccc3c12	BRCA1 expr up 10µM
Cc1ccc(NC(=O)c2ccc(NC(=O)N3CCSc4ncccc43)cc2)cc1Cl	none (no result: BRCA1 expr up, B2AR arrestin, Mito fusion yeast)
COC(=O)c1ccc(/C=N/NC(=O)c2cccc(F)c2)cc1	BRCA1 expr up 10µM
N/C(Cc1cccs1)=N\OC(=O)COc1ccc(Cl)cc1Cl	BRCA1 expr up 11µM
c1ccc(-c2ccc(OCCCn3cncn3)cc2)cc1	BRCA1 expr up 11µM
COC(=O)c1ccc(NC(=O)c2ccccc2OCC(=O)Nc2ccc(Br)cc2)cc1	none (no result: ERG Ets-DNA blk, B2AR arrestin, Mito fusion yeast)
Cc1ccc(-n2nc(C)c3c(C)cc(=O)n(CC(=O)Nc4cccc(C)c4C)c32)cc1	none (no result: BRCA1 expr up, B2AR arrestin, Mito fusion yeast)
CC1CCN(CCc2nc3cc(NC(=O)Nc4ccccc4)ccc3n2C)CC1	BRCA1 expr up 14.1µM
CN(C)/C=C1/Oc2c(ccc3ccccc23)C1=O	Mito fusion yeast inconclusive
NC(=O)c1sc2nc(-c3ccco3)ccc2c1N	BRCA1 expr up 2.5µM, B2AR arrestin inconclusive
Cn1c2cc(B(O)O)sc2c2cnn(Cc3ccc(F)cc3F)c(=O)c21	none (no result: BRCA1 expr up, ERG Ets-DNA blk)
O=C(CNS(=O)(=O)c1ccccc1)N1CCc2ccccc2C1	BRCA1 expr up 11.2µM
c1ccc(CN=C2NN=C(c3ccccc3)CS2)cc1	none
O=C(Nc1ccc(Oc2cccnc2)cc1)c1ccccc1F	BRCA1 expr up 4µM
Cn1c(CN2CCCCC2)nc2cc(NC(=O)c3ccccc3)ccc21	none
COc1ccc(NC(=O)C(CC(C)C)NC(=O)C2CCCCC2)cc1 (stereo not drawn)	none (no result: BRCA1 expr up, B2AR arrestin, Mito fusion yeast)
COc1ccccc1C1CC(c2ccc(Br)cc2)=NN1C(=O)c1cccnc1 (stereo not drawn)	Mito fusion yeast 16µM
Cc1ccnc(SCC(=O)N2CCc3ccccc32)n1	BRCA1 expr up 10µM
CN(C)/C=C1\Oc2ccc3ccccc3c2C1=O	BRCA1 expr up 7.1µM
CCOC(=O)NC(=O)/C(C#N)=C\Nc1ccc(Cl)cc1Cl	BRCA1 expr up 12.6µM
Cc1ccc(C(=O)Nc2ccc(Cl)cc2C)c(Cl)c1	BRCA1 expr up 3.16µM
Cc1ccc(-c2cc3ncc(C#N)c(N)n3n2)cc1	BRCA1 expr up 8.9µM
COc1ccc(CNC(=S)N/N=C(/C)c2ccccc2)cc1	BRCA1 expr up 7.1µM
Cc1nc(NC(=O)C(C)(C)C)sc1C(=O)Cn1cc(CCCC#N)nn1	none (no result: ERG Ets-DNA blk, B2AR arrestin, Mito fusion yeast)
O=C(Cn1cc(C(=O)C2CC2)c2ccccc21)NCc1ccccc1	BRCA1 expr up 12.6µM
O=C(Cc1ccc(F)cc1)Nc1nccs1	none
COCCNC(=O)c1ccc2c(=O)n(CCc3ccccc3)c(SCC(=O)CC(=O)OC)nc2c1	none (no result: B2AR arrestin, Mito fusion yeast)
Cc1ccc(C2CCN(C(=O)Nc3ccc(Cl)c(Cl)c3)C2)cc1 (stereo not drawn)	none (no result: BRCA1 expr up, B2AR arrestin, Mito fusion yeast)
CN(C(=O)CSc1nnc(-c2ccccc2F)o1)c1ccccc1	BRCA1 expr up 11.2µM
Cc1ccc(NC(=O)CN2C(=O)c3ccccc3Sc3ncccc32)c(C)c1	none (no result: B2AR arrestin, Mito fusion yeast)
COCCNc1oc(-c2ccc(C)cc2)nc1C#N	BRCA1 expr up inconclusive
CC(C)(C)C(=O)Nc1ccccc1C(=O)NCc1cccnc1	none
COc1ccc(CN(C(=O)Nc2cccc(Cl)c2)c2ccccn2)cc1OC	none (no result: B2AR arrestin, Mito fusion yeast)
CN(C)c1ccc(C#Cc2ccc3cc(CCCO)oc(=O)c3c2)cc1	BRCA1 expr up 3.16µM
Cc1cc2cc(CNS(=O)(=O)c3ccc4ccccc4c3)ccc2n1C	ERG Ets-DNA blk inconclusive
